# Experimental data as given in PubChem BioAssay (NCI).
# The panel holds about 83,000 compounds, 20% with a hit somewhere; the sample as a whole holds those more often.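 For each line, cells grew in 96-well plates with the test compound present at a single concentration for 48 hours.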 Values without a mark were called inactive. Activity calls are given as the source filed them. Rule for the calls: active = growth percent below 10; inactive = the rest.
# Key:
# Assay in all cases: NCI-60 one-dose screen, 48 h (100 = growth as untreated, 0 = no growth, -100 = all killed)
# Settings in all cases: 10 µM unless noted
# NCI-H23 lung = tested on: NCI-H23 lung
# NCI-H226 lung = tested on: NCI-H226 lung
# NCI-H322M lung = tested on: NCI-H322M lung
# HOP-62 NSCLC = tested on: HOP-62 NSCLC
# NCI-H460 lung = tested on: NCI-H460 lung
# HOP-92 NSCLC = tested on: HOP-92 NSCLC
# NCI-H522 lung = tested on: NCI-H522 lung
# A549/ATCC NSCLC = tested on: A549/ATCC NSCLC
# 786-0 renal = tested on: 786-0 renal
# COLO 205 colon = tested on: COLO 205 colon
# DU-145 prostate = tested on: DU-145 prostate
# K-562 leukemia = tested on: K-562 leukemia
# MALME-3M melanoma = tested on: MALME-3M melanoma
# MDA-MB-231 breast = tested on: MDA-MB-231 breast
# RXF 393 renal = tested on: RXF 393 renal
# SF-268 CNS = tested on: SF-268 CNS
# SF-295 CNS = tested on: SF-295 CNS
# SF-539 CNS = tested on: SF-539 CNS
# UACC-257 melanoma = tested on: UACC-257 melanoma
# M14 melanoma = tested on: M14 melanoma
SMILES,growth (NCI-H23 lung),growth (NCI-H226 lung),growth (NCI-H322M lung),growth (HOP-62 NSCLC),growth (NCI-H460 lung),growth (HOP-92 NSCLC),growth (NCI-H522 lung),growth (A549/ATCC NSCLC),growth (786-0 renal),growth (COLO 205 colon),growth (DU-145 prostate),growth (K-562 leukemia),growth (MALME-3M melanoma),growth (MDA-MB-231 breast),growth (RXF 393 renal),growth (SF-268 CNS),growth (SF-295 CNS),growth (SF-539 CNS),growth (UACC-257 melanoma),growth (M14 melanoma)
CCCCCC1CCCCN1C(=O)OCC (stereo not given),106%,122%,112%,117%,108%,75.9%,98.2%,105%,88.2%,101%,105%,94.9%,90.9%,103%,170%,99.7%,123%,107%,106%,97.4%
C[C@H]1OC(=O)/C=C/[C@@H](O)[C@@H](O)CCCCCCCC[C@@H]1O,95.1%,89.3%,96.2%,82.9%,102%,82.8%,79.5%,73.6%,97.5%,95.1%,107%,91.6%,98.1%,109%,107%,102%,98.9%,97.7%,82.5%,96.3%
CN1CCN(c2ccc3nc(-c4[nH]ncc4Nc4ncnc5c4OCCCN5)[nH]c3c2)CC1,-53.9% (active),-76.4% (active),-67.3% (active),-48.4% (active),-69.8% (active),-29.3% (active),-26.2% (active),-63% (active),-59.3% (active),-72.5% (active),-27.6% (active),7.54% (active),-76.1% (active),-37.8% (active),-89.3% (active),-51% (active),-90.4% (active),-86.7% (active),-20.5% (active),-74.9% (active)
O=C1c2ccccc2NC(c2cn(-c3ccccc3)nc2-c2cccnc2)N1Cc1ccccc1 (stereo not given),92.3%,109%,93%,111%,108%,93.4%,78.4%,102%,89.9%,121%,101%,96.8%,119%,94.3%,97.6%,84.8%,92%,95.6%,123%,106%
COc1ccc(-c2n[nH]nc2-c2cc3ccccc3s2)cc1O,27.9%,51.6%,58.8%,24.1%,10.1%,49.9%,-5.47% (active),15%,33.6%,51.4%,25.1%,5.55% (active),74.7%,-3% (active),16.4%,37%,26.9%,-13.4% (active),50.2%,12.4%
Nc1ccccc1NC(=O)c1ccc(CN2CCC/C(=C\c3ccccn3)C2=O)cc1,29.3%,52.8%,39.8%,41.8%,17.9%,46%,21.1%,26.2%,44.5%,1.53% (active),45.9%,9.55% (active),20.9%,45.3%,2.96% (active),25%,-2.97% (active),27.4%,26.3%,12.3%
N#Cc1c(-c2ccco2)nc2c(c(-c3ccccc3)nn2-c2ccccc2)c1-c1ccc(O)cc1,99.7%,73.3%,81.9%,-50% (active),49.8%,76.1%,19.3%,46.9%,59.1%,3.62% (active),75.8%,15.7%,35%,82.4%,101%,67.6%,66.6%,82.5%,60.6%,65.6%
Nc1nc2c(c(=O)[nH]1)C(c1ccc3c(c1)OCO3)C=C(C(=O)O)N2 (stereo not given),109%,115%,114%,115%,110%,117%,106%,99.2%,98.3%,119%,112%,99.7%,101%,121%,120%,112%,94.2%,101%,97%,112%
CCCCC[C@H]1CC=C2C(=O)C=C[C@@H]2CC=CCCCC(=O)O[C@@H](CCCCC)CC=C2C(=O)C=C[C@@H]2CC=CCCCC(=O)O[C@@H](CCCCC)CC=C2C(=O)C=C[C@@H]2CC=CCCCC(=O)O1,-16.4% [8.75 µM] (active),6.47% [8.75 µM] (active),17.9% [8.75 µM],-10.6% [8.75 µM] (active),0.981% [8.75 µM] (active),-47.7% [8.75 µM] (active),-48.5% [8.75 µM] (active),-29.7% [8.75 µM] (active),-48.7% [8.75 µM] (active),-30.7% [8.75 µM] (active),10.6% [8.75 µM],5.31% [8.75 µM] (active),-14.3% [8.75 µM] (active),-37.2% [8.75 µM] (active),-65.4% [8.75 µM] (active),14.4% [8.75 µM],2.07% [8.75 µM] (active),-8.63% [8.75 µM] (active),-3.87% [8.75 µM] (active),-26.3% [8.75 µM] (active)
CN(C)CCCCC(C(=O)CBr)(c1ccccc1)c1ccccc1,30.6%,86.1%,74.5%,51.8%,49.5%,-12.2% (active),-90% (active),49.7%,5.16% (active),-76% (active),31%,-7.09% (active),-55.9% (active),38.1%,-51.5% (active),48.7%,43.7%,20.2%,6.07% (active),18.8%
COC(=O)[C@]12CC[C@@H](C(C)=O)[C@@H]1[C@H]1CC[C@@H]3[C@@]4(C)C/C(=C/c5cccnc5)C(=O)C(C)(C)[C@@H]4CC[C@@]3(C)[C@]1(C)CC2,53.2%,48.1%,93.9%,103%,70.9%,66.7%,47.5%,51.4%,84.9%,82.5%,68.8%,18.3%,29.9%,76.6%,30.9%,68.6%,75.3%,81%,58.1%,56.7%
C=C(C)[C@@H]1CC[C@]2(CN)CC[C@]3(C)[C@H](CC[C@@H]4[C@@](C)(CCCN)[C@H](C(=C)C)CC[C@]43C)[C@@H]12,91.1%,90.6%,90.2%,90.6%,94.7%,67.4%,94%,82.7%,81.8%,34.5%,94.8%,1.94% (active),80.2%,92.8%,79%,79.9%,101%,90.4%,99.7%,75.2%
COC(=O)C(Cc1ccccc1)n1cc(COc2nc(Cl)nc(Nc3ccc(Cl)cc3)n2)nn1 (stereo not given),92.5%,99.8%,95.3%,95%,101%,105%,88.2%,102%,98.9%,117%,81.5%,90.6%,89.4%,94%,101%,97.8%,101%,97.4%,94.7%,91.5%
CCC(=O)c1c(C)[nH]c(C)c1C,94%,101%,94.6%,77.8%,55.5%,107%,56.2%,86.2%,99.2%,89.4%,0.904% (active),110%,116%,95.8%,80.4%,90.7%,68.3%,105%,99%,90.4%
C=C(C)[C@@H]1CC[C@]2(/C=N/Nc3ccncc3)CC[C@]3(C)[C@H](CC[C@@H]4[C@@]5(C)CCCNC(C)(C)[C@@H]5CC[C@]43C)[C@@H]12,85.9%,87.7%,102%,94.7%,86.6%,55.6%,94.8%,78%,99.8%,42.2%,95.7%,7.55% (active),80.3%,101%,96.3%,97.2%,99.1%,88.7%,94.7%,79.4%
